Bioassay records (PubChem)
The list is not random: actives were taken first. Their share in the collection is about 3.8%.
PrP UTR inh = suppresses PrP 5' UTR mRNA reporter expression; cell-based PrP 5' UTR mRNA reporter, plate reader; inhibition, % (concentration not given with the values); hit rate 0.35% among 340,000; AID 488862; in the data active = inhibition above about 52%; also: 0 = median of the neutral control wells
PrPC TRFRET = reduces human prion protein on the cell surface; hit rate 0.43% among 370,000; cell surface PrPC, TR-FRET read-out; inhibition, % at 13.8 µM; in the data active = inhibition above about 24%; also: 0% = median of the test wells and 100% = reference compound wells
Mtb hypoxia inh = inhibitors of hypoxia-regulated fluorescent reporter in Mycobacterium tuberculosis | M. tuberculosis hypoxia-regulated fluorescent reporter, fluorescence | fluorescence inhibition, % (concentration not given with the values) | hit rate 0.1% among 300,000 | AID 1159583; in the data active = fluorescence inhibition mostly above about 23%, no sharp cut-off; inactive = mostly below about 17%
Yp Topo-I inh = inhibitors of Yersinia pestis topoisomerase I; AID 504884; hit rate 0.064% among 360,000; Y. pestis Topo-I cleavage product accumulation, plate reader; activity, % at 10 µM; in the data active = activity above about 50%, passing the limit was not always enough
FBA Mtb inh = inhibits M. tuberculosis FBA enzyme; P9WQA3; purified M. tuberculosis FBA, fluorescence read-out; inhibition, % at 1 µM; hit rate 2.3% among 360,000; AID 588726; in the data active = inhibition above about 27%;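 also: 0% = vehicle and 100% = reference inhibitor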
GDH-TPI counter = GDH-TPI coupled enzyme inhibition counter-screen. GDH-TPI coupled enzyme counterscreen, NADH absorbance. inhibition, % at 4.8 µM. hit rate 1.2% among 360,000. AID 588335; in the data active = inhibition above about 30%;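 also: 0% = DMSO wells and 100% = wells lacking the enzyme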
PrPC TRFRET cf = confirmation of inhibitors of cell surface human prion protein; shares compounds with PrPC TRFRET; cell surface PrPC level, TR-FRET; inhibition, % at 13.8 µM; hit rate 65% among 1,500; AID 743200; in the data active = inhibition above about 25%
LD9 cytotox = counter-screen for PrPc inhibitors: cytotoxicity in LD9 cells; luminescence viability; inhibition, % at 13.8 µM; shares compounds with PrPC TRFRET; AID 743201; hit rate 29% among 1,500; in the data active = inhibition above about 9.5%
Starred values were filed as active, the others as inactive.

`COC1=CC(=O)c2c(ccc3ncnc(N)c23)C1=O` gave PrP UTR inh 32, PrPC TRFRET 61*, Yp Topo-I inh -2, FBA Mtb inh -2, GDH-TPI counter 13, PrPC TRFRET cf 84* and LD9 cytotox 98*.
For CCOc1ccc(N2C(=O)CC(Sc3nc(-c4cccs4)cc(C(F)(F)F)c3C#N)C2=O)cc1 (stereo unspecified) the results were PrP UTR inh -9, PrPC TRFRET 25*, Mtb hypoxia inh 7, Yp Topo-I inh 7, FBA Mtb inh 4, GDH-TPI counter 25, PrPC TRFRET cf 11 and LD9 cytotox -4.
`O=C(NC1CCCCCC1)c1cc(S(=O)(=O)N2CCOCC2)ccc1N1CCCCC1` gave PrP UTR inh -5, PrPC TRFRET 28*, Mtb hypoxia inh -18, Yp Topo-I inh -4, FBA Mtb inh 2, GDH-TPI counter 22, PrPC TRFRET cf 18 and LD9 cytotox -3.
`COc1cc(C=NNC(=O)CNC(=O)c2cccs2)ccc1O` gave Mtb hypoxia inh 4.
CCc1cccc(NC(=O)c2cc(S(=O)(=O)N(C)C)ccc2N2CCCC2)c1 was read as PrP UTR inh -4, PrPC TRFRET 30*, Mtb hypoxia inh 3, Yp Topo-I inh 30, FBA Mtb inh -1, GDH-TPI counter 13, PrPC TRFRET cf 36* and LD9 cytotox -4.
`CC(C)C1COCCS(=O)(=O)N1Cc1cccc(Cl)c1` (stereo unspecified) gave Mtb hypoxia inh 7.
For COc1ccc(S(=O)(=O)N(C)CC2Oc3ccc(NC(=O)Cc4ccccc4)cc3C(=O)N(C(C)CO)CC2C)cc1 (stereo unspecified) the results were Mtb hypoxia inh 12.
CC(=O)Nc1sc2c(c1-c1nc3ccccc3s1)CCCN(C(C)C)C2 was read as PrPC TRFRET 38*, PrPC TRFRET cf 30* and LD9 cytotox 33*.
Cc1cc(OCC(=O)N2CCC(C(=O)O)(c3ccccc3)CC2)c2c(C)cc(=O)oc2c1 was read as PrP UTR inh -6, PrPC TRFRET -4, Yp Topo-I inh -5, FBA Mtb inh 10 and GDH-TPI counter 2.
Screening N#Cc1c(SC(C(=O)O)c2ccccc2)nc2c(c1-c1cccs1)CCCC2 (stereo unspecified) returned PrP UTR inh -7, PrPC TRFRET 52*, Mtb hypoxia inh 5, Yp Topo-I inh 11, FBA Mtb inh -3, GDH-TPI counter 5, PrPC TRFRET cf 52* and LD9 cytotox -9.
For Cc1cc2cc(CNC(=O)c3ccc(S(=O)(=O)N4CCOCC4)cc3)ccc2n1C the results were PrP UTR inh -9, PrPC TRFRET 43*, Mtb hypoxia inh 10, Yp Topo-I inh 20, FBA Mtb inh 3, GDH-TPI counter 10, PrPC TRFRET cf 45* and LD9 cytotox -6.
For COC(=O)CSc1ncnc2scc(-c3ccccc3)c12 the results were PrP UTR inh -10, PrPC TRFRET 50*, Mtb hypoxia inh -4, Yp Topo-I inh 12, FBA Mtb inh 1, GDH-TPI counter -10, PrPC TRFRET cf 67* and LD9 cytotox -1.
For COc1ccc(/C=N/NC(=S)N[C@H]2CC3CCC2C3)cc1 (stereo partly specified) the results were PrP UTR inh -20, PrPC TRFRET 8, Yp Topo-I inh -1, FBA Mtb inh 4 and GDH-TPI counter 2.
Screening Cc1n[nH]c(=O)nc1NN=Cc1ccco1 returned Mtb hypoxia inh -2.
Screening CC1CN(C(C)CO)C(=O)c2cccc(NC(=O)Cc3ccccc3)c2OC1CN(C)Cc1ccncc1 (stereo unspecified) returned Mtb hypoxia inh 5.
For Cc1cc(C(=O)c2cnc(N=CN(C)C)s2)cc(C)c1O the results were Mtb hypoxia inh 4.
Screening O=C(N/N=C/c1cc(Br)c(Br)o1)c1ccc2c(c1)OCCO2 returned PrP UTR inh -93, PrPC TRFRET 0, Yp Topo-I inh -5, FBA Mtb inh -3 and GDH-TPI counter 14.
`CC(=O)Nc1ccc(C(=O)NCC(c2ccco2)N(C)C)cc1` (stereo unspecified) gave PrP UTR inh -5, PrPC TRFRET -13, Mtb hypoxia inh 0, Yp Topo-I inh -4, FBA Mtb inh 4 and GDH-TPI counter -8.
`CC(NC(=O)c1nc[nH]c1C(=O)NCc1ccc(CNC(=O)OC(C)(C)C)cc1)C(=O)OCc1ccccc1` (stereo unspecified) gave Mtb hypoxia inh 0.
For Cc1cc(NC(=O)C(C)Sc2nc(-c3cccs3)nc3ccccc23)no1 (stereo unspecified) the results were PrP UTR inh -16, PrPC TRFRET 43*, Mtb hypoxia inh 7, Yp Topo-I inh -1, FBA Mtb inh 3, GDH-TPI counter 14, PrPC TRFRET cf 102* and LD9 cytotox -4.
O=C(CSc1ncnc2ccccc12)NCCCO was read as PrP UTR inh -5, PrPC TRFRET 36*, Yp Topo-I inh -1, FBA Mtb inh 3, GDH-TPI counter 5, PrPC TRFRET cf 32* and LD9 cytotox -7.
`O=C(Nc1cccc(S(=O)(=O)Nc2ccc(Cl)cc2)c1)c1cc2c(s1)CCCC2` gave PrP UTR inh -3, PrPC TRFRET 27*, Mtb hypoxia inh 1, Yp Topo-I inh 1, FBA Mtb inh -1, GDH-TPI counter 1, PrPC TRFRET cf 32* and LD9 cytotox -3.
COc1cc(C=NNC(=O)C(Cc2c[nH]c3ccccc23)NC(=O)OCC(C)C)cc([N+](=O)[O-])c1OCc1ccccc1 (stereo unspecified) was read as Mtb hypoxia inh 3.
Screening Cc1cc2cc(CNC(=O)c3ccc(S(=O)(=O)N(C)C)cc3)ccc2n1C returned PrP UTR inh 5, PrPC TRFRET 54*, Mtb hypoxia inh -9, Yp Topo-I inh 14, FBA Mtb inh 4, GDH-TPI counter 21, PrPC TRFRET cf 36* and LD9 cytotox -4.
Cc1ccc(NS(=O)(=O)c2ccc3c(c2)NC(=O)CCS3)cc1F was read as PrP UTR inh -9, PrPC TRFRET 8, Mtb hypoxia inh 5, Yp Topo-I inh 7, FBA Mtb inh -2 and GDH-TPI counter 1.
`O=C(NN=C/C=C/c1ccc2c(c1)OCO2)C(O)c1ccccc1` (stereo unspecified) gave Mtb hypoxia inh 17.
Screening Cc1c(CCC(=O)N2CCC(C(=O)O)CC2)c(=O)oc2cc3oc4c(c3cc12)CCCC4 returned PrP UTR inh 3, PrPC TRFRET 6, Yp Topo-I inh 22, FBA Mtb inh 8 and GDH-TPI counter 1.
COCc1cc(C)nc(SCc2ccccc2Cl)c1C#N was read as PrP UTR inh -4, PrPC TRFRET 25*, Mtb hypoxia inh 6, Yp Topo-I inh 38, FBA Mtb inh -1, GDH-TPI counter 6, PrPC TRFRET cf 7 and LD9 cytotox -4.
`O=C(Nc1cc(S(=O)(=O)N2CCOCC2)ccc1N1CCCC1)c1cc2c(s1)CCCC2` gave PrPC TRFRET 52*, PrPC TRFRET cf 75* and LD9 cytotox -5.
For CC(=O)Nc1ccc2c(c1)Cc1c-2cc(Cl)c(NC(C)=O)c1Cl the results were PrP UTR inh -29, PrPC TRFRET -5, Mtb hypoxia inh 5, Yp Topo-I inh -6, FBA Mtb inh -2 and GDH-TPI counter 5.
`COC(=O)CN1C(=O)C2C(C=Cc3ccccc3)N3C(=O)CN(Cc4ccc(-c5ccccc5)cc4)C(=O)[C@@]3(C)C2C1=O` (stereo partly specified) gave Mtb hypoxia inh 11.
